The source of these data is the antibiotic and cytotoxicity screens of Wong et al. (2023).

Screen size: about 39,000 compounds; about 3,300 (8.5%) were called active. The sample as a whole holds a higher share of actives than the screen did.

In the experiment the test system is HepG2. The experiment is described as follows: cytotoxicity call (relative viability < 0.9). The note with it: 10 µM.
Regarding `C[C@@H]1CN([C@H](C)CO)C(=O)CCCn2nncc2CO[C@H]1CN(C)S(=O)(=O)c1ccc(Cl)cc1`, the cytotoxicity call was “inactive”.
The entry for `C[C@@H]1CN([C@H](C)CO)C(=O)c2cc(C#CC3CCCC3)cnc2O[C@H]1CN(C)S(=O)(=O)c1cccc(F)c1` is “inactive”; for `C[C@H](CO)N1C[C@H](C)[C@H](CN(C)C(=O)CN(C)C)Oc2cc(-c3cncnc3)ccc2S1(=O)=O` it is “inactive”.
For `CC[C@H](C)[C@H]1O[C@]2(C=C[C@@H]1C)C[C@@H]1C[C@@H](C/C=C(\C)[C@@H](O[C@H]3C[C@H](OC)[C@@H](O[C@H]4C[C@H](OC)[C@@H](NC(C)=O)[C@H](C)O4)[C@H](C)O3)[C@@H](C)/C=C/C=C3\CO[C@@H]4[C@H](O)C(C)=C[C@@H](C(=O)O1)[C@]34O)O2`, the cytotoxicity call is “active”.
Then `CN1CCN(C(=O)C[C@@H]2C=C[C@H](NC(=O)Nc3ccccc3F)[C@H](CO)O2)CC1`, with “inactive”; and `C[C@H]1CN([C@@H](C)CO)C(=O)Cc2cc(NC(=O)NC3CCCCC3)ccc2O[C@H]1CN(C)Cc1ccc(-c2ccccc2)cc1`, with “inactive”.
The entry for `C[C@H](CO)N1C[C@H](C)[C@H](CN(C)CC2CC2)OCCCC[C@H](C)Oc2ccc(NC(=O)CCC(F)(F)F)cc2C1=O` is “inactive”; for `C[C@H]1CCCCO[C@@H](CN(C)C(=O)Nc2ccc3c(c2)OCO3)[C@@H](C)CN([C@@H](C)CO)C(=O)c2cc(NC(=O)Nc3ccc(C(F)(F)F)cc3)ccc2O1` it is “inactive”; for `Cc1noc(C)c1NC(=O)N(C)C[C@H]1OCCCC[C@H](C)Oc2ccc(NS(=O)(=O)c3cccs3)cc2C(=O)N([C@H](C)CO)C[C@@H]1C` it is “inactive”.
The entry for `O=C(C[C@H]1C[C@H]2c3cc(NC(=O)C4CCOCC4)ccc3O[C@H]2[C@@H](CO)O1)NCCN1CCCCC1` is “inactive”.
`C[C@@H]1CN([C@@H](C)CO)C(=O)c2cccc(NS(C)(=O)=O)c2O[C@@H]1CN(C)C(=O)Nc1ccc(C(F)(F)F)cc1`: the cytotoxicity call was “inactive”.
As to `C=CCOC(=O)[C@@H]1[C@H]2C(=O)O[C@H](c3ccccc3)[C@H](c3ccccc3)N2[C@H](c2ccc(OCCOC(=O)[C@@H]3C[C@@H]4C(=O)N[C@@H](CC(C)C)C(=O)N4[C@@H]3c3ccc(O)cc3)cc2)[C@@]12C(=O)Nc1ccc(I)cc12`, the cytotoxicity call is “inactive”.
In the case of `C[C@@H]1CCCCO[C@@H](CN(C)C(=O)NC2CCCCC2)[C@@H](C)CN([C@@H](C)CO)C(=O)c2cc(NS(=O)(=O)c3ccc(F)cc3)ccc2O1`, the cytotoxicity call was “inactive”.
As to `C[C@H]1CCCCO[C@@H](CN(C)C(=O)Nc2cccc3ccccc23)[C@@H](C)CN([C@@H](C)CO)C(=O)c2cc(NS(=O)(=O)c3ccc(Cl)cc3)ccc2O1`, the cytotoxicity call was “inactive”.
Then `CC(C)(C)[S@@](=O)N1Cc2cc(C(=O)NCC(F)(F)F)nc(-c3cccc(-c4cccc(F)c4)c3)c2[C@H]1CCO`, with “inactive”.
The entry for `CCOC(=O)Cc1csc(/C(=N/O)C(N)=O)n1` is “inactive”.
The entry for `COc1ccc(CN(C)C[C@H]2Oc3ccc(NC(=O)Nc4cccc5ccccc45)cc3CC(=O)N([C@H](C)CO)C[C@H]2C)cc1` is “active”.
Take `C[C@H](CO)N1C[C@H](C)[C@H](CN(C)C(=O)Nc2ccc(F)cc2)OCCCC[C@H](C)Oc2ccc(NC(=O)C3CCC3)cc2C1=O`: the cytotoxicity call is “inactive”.
`Cc1noc(C)c1NC(=O)Nc1ccc2c(c1)C(=O)N([C@H](C)CO)C[C@H](C)[C@@H](CN(C)S(=O)(=O)c1ccccc1)OCCCC[C@@H](C)O2`: the cytotoxicity call was “inactive”.
Regarding `O=C(Nc1ccc(-c2nc3cc(NC(=O)c4ccccc4[N+](=O)[O-])ccc3o2)cc1)c1ccccc1[N+](=O)[O-]`, the cytotoxicity call is “active”.
Consider `C[C@H]1CN([C@@H](C)CO)S(=O)(=O)c2ccc(C#CC3CC3)cc2O[C@@H]1CN(C)Cc1cccc(F)c1`, for which the cytotoxicity call is “inactive”.
Then `COc1ccccc1S(=O)(=O)N[C@@H]1CC[C@@H](CCNC(=O)C2CC2)O[C@H]1CO`, with “inactive”; and `Cc1ccc(S(=O)(=O)Nc2ccc3c(c2)C(=O)N([C@H](C)CO)C[C@H](C)[C@H](CN(C)C(=O)Nc2ccc4c(c2)OCO4)OCCCC[C@H](C)O3)cc1`, with “active”; and `C[C@H](CO)N1C[C@H](C)[C@@H](CN(C)S(=O)(=O)c2ccc(F)cc2)Oc2ccc(NC(=O)Cc3ccccc3)cc2CC1=O`, with “inactive”.
Take `C[C@H]1CCCCO[C@@H](CN(C)C(=O)c2ccncc2)[C@@H](C)CN([C@@H](C)CO)C(=O)c2cc(NS(=O)(=O)c3ccc(Cl)cc3)ccc2O1`: the cytotoxicity call was “inactive”.
For `CS(=O)(=O)Nc1ccc2c(c1)[C@@H]1C[C@H](CC(=O)NCC3CC3)O[C@@H](CO)[C@@H]1O2`, the cytotoxicity call was “inactive”.
Then `C[C@H](CO)N1C[C@H](C)[C@H](CN(C)Cc2ccc(C(=O)Nc3ccccc3N)cc2)Oc2ccc(NS(=O)(=O)c3cn(C)cn3)cc2C1=O`, with “inactive”; and `O=C(C[C@@H]1CC=CCC[C@@H](Cc2ccc(F)cc2)C(=O)OC[C@@H](Cc2c[nH]c3ccccc23)NC1=O)N[C@H](CO)Cc1ccccc1`, with “active”.
Turning to `COc1ccc([C@@H]([C@H](Cc2ccccc2)OC(C)=O)N2C[C@H](CC(=O)N(C)C)[C@@H]3C(=NO[C@H]3c3ccccc3)[C@@H]2Cc2ccccc2)cc1`, the cytotoxicity call was “inactive”.
The entry for `N#C/C(=N\O)C(=O)c1ccco1` is “inactive”.
The entry for `Cc1noc(C)c1NC(=O)Nc1ccc2c(c1)C(=O)N([C@@H](C)CO)C[C@H](C)[C@H](CN(C)C(=O)Nc1ccc3c(c1)OCO3)OCCCC[C@H](C)O2` is “inactive”; for `COc1ccc(S(=O)(=O)Nc2cccc3c2O[C@@H](CN(C)S(=O)(=O)c2ccccc2)[C@H](C)CN([C@H](C)CO)C3=O)cc1` it is “inactive”; for `COc1ccccc1C#Cc1cnc2c(c1)C(=O)N([C@H](C)CO)C[C@H](C)[C@H](CN(C)S(=O)(=O)c1cn(C)cn1)O2` it is “inactive”.
For `C[C@@H]1CN([C@H](C)CO)C(=O)c2cc(NC(=O)NC3CCCCC3)ccc2O[C@H]1CN(C)C(=O)Nc1cccc2ccccc12`, the cytotoxicity call was “inactive”.
Then `C[C@@H]1CN([C@@H](C)CO)C(=O)c2cc(NC(=O)CCC(F)(F)F)ccc2O[C@H]1CN(C)C(=O)Nc1ccc(C(F)(F)F)cc1`, with “inactive”.
As for `CC(C)NC(=O)N(C)C[C@@H]1Oc2ccc(NC(=O)NC3CCCCC3)cc2C(=O)N([C@@H](C)CO)C[C@@H]1C`, the cytotoxicity call was “inactive”.
Take `O=[N+]([O-])c1ncn(Cc2ccccn2)n1`: the cytotoxicity call is “inactive”.
The entry for `C[C@@H]1CN([C@@H](C)CO)S(=O)(=O)c2ccc(C#Cc3ccccc3)cc2O[C@H]1CN(C)C(=O)CN(C)C` is “inactive”; for `Cc1ccc(S(=O)(=O)Nc2ccc3c(c2)C(=O)N([C@@H](C)CO)C[C@@H](C)[C@H](CN(C)C(=O)Cc2ccccc2)OCCCC[C@H](C)O3)cc1` it is “inactive”; for `C[C@@H]1CCCCO[C@H](CN(C)S(=O)(=O)c2ccc(Cl)cc2)[C@H](C)CN([C@@H](C)CO)C(=O)c2cc(NC(=O)NC3CCCCC3)ccc2O1` it is “inactive”.
Then `CC1OC(OC2C(O)CC(OC3C(O)CC(OC4CCC5(C)C(CCC6C5CC(O)C5(C)C(C7=CC(=O)OC7)CCC65O)C4)OC3C)OC2C)CC(O)C1O` (centres undefined), with “active”.
The entry for `C[C@@H]1O[C@@H](O[C@H]2[C@H](OC(=O)[C@]34CCC(C)(C)C[C@H]3C3=CC[C@H]5[C@@]6(C)CC[C@H](O[C@@H]7O[C@H](CO)[C@@H](O)[C@H](O)[C@H]7O)C(C)(C)[C@@H]6CC[C@@]5(C)[C@]3(C)C[C@H]4O)OC[C@H](O)[C@@H]2O)[C@H](O)[C@H](O[C@@H]2OC[C@H](O)[C@H](O)[C@H]2O)[C@H]1O[C@@H]1OC[C@@H](O)[C@H](O[C@@H]2OC[C@H](O)[C@H](O)[C@H]2O)[C@H]1O` is “active”.
Turning to `CCc1cccc(C(C)C)c1NC(=O)Nc1ccccc1`, the cytotoxicity call was “inactive”.
For the compound `CC=Cc1ccc2n(c1=O)C[C@H]1[C@H](CO)[C@@H](C(=O)NC3CCC3)N(S(C)(=O)=O)[C@@H]21`, the cytotoxicity call is “inactive”.
The entry for `C[C@@H]1CCCCO[C@H](CN(C)C(=O)Nc2ccc(F)cc2)[C@@H](C)CN([C@H](C)CO)C(=O)c2cc(NS(=O)(=O)c3ccc(F)cc3)ccc2O1` is “inactive”.
The entry for `CC(C)CNC(=O)C(=O)NCc1ccccn1` is “inactive”; for `COCCOC(=O)N1C(=O)[C@@]2(c3cc(C#CCCO)ccc31)[C@H](C(=O)N1CCc3cc(OC)c(OC)cc3C1)[C@H]1C(=O)O[C@H](c3ccccc3)[C@H](c3ccccc3)N1[C@@H]2c1ccccc1OCCO` it is “active”.
Consider `C[C@@H]1CN([C@H](C)CO)C(=O)Cc2cc(NC(=O)Nc3ccccc3)ccc2O[C@H]1CN(C)Cc1ccc(Cl)c(Cl)c1`, for which the cytotoxicity call is “active”.
Consider `C[C@H]1CN([C@@H](C)CO)C(=O)c2c(c3ccccc3n2C)-c2ccccc2CO[C@H]1CN(C)Cc1cccc(F)c1`, for which the cytotoxicity call was “inactive”.
As to `COc1ccc(S(=O)(=O)Nc2ccc3c(c2)C(=O)N([C@H](C)CO)C[C@H](C)[C@H](CN(C)Cc2ccc(Cl)c(Cl)c2)OCCCC[C@@H](C)O3)cc1`, the cytotoxicity call is “active”.
Then `C[C@H](CO)N1C[C@H](C)[C@H](CN(C)C(=O)NC2CCCCC2)OCCCC[C@H](C)Oc2ccc(NC(=O)c3ccncc3)cc2C1=O`, with “inactive”; and `CC(C)N1C[C@H](C)[C@@H](CN(C)Cc2ccc(Oc3ccccc3)cc2)Oc2c(cccc2-c2nn[nH]n2)C1=O`, with “inactive”; and `C[C@@H]1CN([C@H](C)CO)S(=O)(=O)c2ccc(C#CCN(C)C)cc2O[C@H]1CN(C)Cc1ccc(F)cc1`, with “active”.
Take `COc1ccc([C@@H]([C@H](Cc2ccccc2)OC(C)=O)N2C[C@@H](CC(=O)N(C)C)[C@@H]3C(=NO[C@H]3c3ccccc3)[C@@H]2Cc2ccccc2)cc1`: the cytotoxicity call is “inactive”.
The entry for `Cc1ccc(S(=O)(=O)N(C)C[C@H]2OCCCC[C@@H](C)Oc3ccc(NC(=O)Nc4ccc5c(c4)OCO5)cc3C(=O)N([C@@H](C)CO)C[C@H]2C)cc1` is “inactive”; for `COc1ccc(CN(C)C[C@H]2OCCCC[C@@H](C)Oc3ccc(NC(=O)C4CCCCC4)cc3C(=O)N([C@@H](C)CO)C[C@H]2C)cc1` it is “inactive”.
Then `Cc1noc(C)c1S(=O)(=O)N(C)C[C@H]1Oc2c(NC(=O)C3CCCCC3)cccc2C(=O)N([C@H](C)CO)C[C@H]1C`, with “inactive”; and `C[C@H](CO)N1C[C@H](C)[C@H](CN(C)C(=O)c2ccncc2)Oc2cc(C#Cc3ccncc3)ccc2S1(=O)=O`, with “active”.
For `C[C@@H]1CCCCO[C@H](CN(C)C(=O)Nc2cccc3ccccc23)[C@@H](C)CN([C@@H](C)CO)C(=O)c2cc(N(C)C)ccc2O1`, the cytotoxicity call was “inactive”.
`C[C@H](CO)N1C[C@H](C)[C@@H](CN(C)Cc2ccc(C(F)(F)F)cc2)OCCCC[C@H](C)Oc2ccc(NC(=O)CCC(F)(F)F)cc2C1=O`: the cytotoxicity call was “inactive”.
Then `C[C@@H]1CCCCO[C@@H](CN(C)CC2CC2)[C@H](C)CN([C@@H](C)CO)C(=O)c2cc(NS(=O)(=O)c3ccc(Cl)cc3)ccc2O1`, with “inactive”; and `COC(=O)[C@H]1CN(C)CCC1=O`, with “inactive”; and `C[C@H](CO)N1C[C@H](C)[C@H](CN(C)C(=O)Nc2cccc3ccccc23)OCCCC[C@H](C)Oc2ccc(NC(=O)C3CCCCC3)cc2C1=O`, with “active”.
Then `Cc1ccc[nH]c1=O`, with “inactive”.
